# According to PubChem BioAssay AID686979 (National Center for Advancing Translational Sciences (NCATS), 2013):
# Screen size: about 420,000 compounds; about 50,000 (12%) were called active. About 26% were inconclusive and are not listed. This excerpt belongs to a sample that is enriched for actives. A number with no mark means an inactive call. Calls follow the shape of the dose curve; as a rule, active = well fitted inhibition curve with a large enough effect; inconclusive = small, poorly fitted or top-dose-only effect; inactive = flat fitted curve, though single readings scatter.
# Experiment: qHTS for Inhibitors of human tyrosyl-DNA phosphodiesterase 1 (TDP1): qHTS in cells in presence of CPT; also: nearly all actives have a fitted effect of over 55% in size
# Details: chicken DT40 Tdp1-/-;hTDP1 cells + 20 nM CPT, ATP luminescence, 48 h; series mostly up to 46.2 µM; activity change, negative = growth inhibition: at the top concentration
# How it was run: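 Cell growth measured by CellTiter-Glo luminescence after a minimum 48 h, 37 C compound exposure with 20 nM CPT in Tdp1-knockout DT40 cells stably expressing hTDP1, seeded 400/well; qHTS titration format.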
# % is scaled to controls: 0 for no effect and ±100 for the full control effect; potency is read from the fitted curve at half-maximal effect.
SMILES,"activity change, negative = growth inhibition [%]",Potency
O=c1c2cccnc2n(Cc2cccc(F)c2)c(=O)n1Cc1ccccc1Cl,,14.6 µM (active)
Cc1ccc2[nH]c3c(=O)n(CC(=O)NC(C)C)ncc3c2c1,-21.8,
Cc1cc(OC(C)C(=O)Nc2sc3c(c2C(N)=O)CCCC3)ccc1Cl (configuration not stated),-25,
COc1cc(COCC(O)CN2CCN(Cc3ccc4c(c3)OCO4)CC2)cc(OC)c1OC (configuration not stated),-5.21,
CCOc1ccc(OCCSc2nc3ccccc3n2CC(=O)O)cc1,-13.1,
N#Cc1ccc(C(=O)Nc2nc(-c3cccs3)c(C(=O)C(F)(F)F)s2)cc1,,1.64 µM (active)
O=C(N/N=C/c1c(Cl)[nH]c2ccccc12)c1sc2ccccc2c1Cl,,23.1 µM (active)
CN(C)c1ccc(NC(=O)CSc2n[nH]c(-c3ccco3)n2)cc1,0.483,
Brc1ccc(Nc2c3c(nc4ncnn24)CCC3)cc1,,25.9 µM (active)
NC(=O)C1CCN(C(=O)c2cn(-c3ccccc3)nc2-c2cccnc2)CC1,-0.311,
COc1ccc(CCN2C(=O)C3CC=C(C)CC3C2=O)cc1OC (configuration not stated),-29.7,
CCC(C)NC(=O)C1c2ccccc2Oc2ccccc21 (configuration not stated),-14.2,
Cc1ccc(S(=O)(=O)n2nc(OC(=O)C(C)(C)C)cc2N)cc1,5.36,
COc1ccc2cc(C(=O)O)n(CC(=O)c3ccccc3)c2c1,0.526,
CC(Oc1ccc(Br)cc1)C(=O)NCC(c1ccco1)N1CCCCC1 (configuration not stated),-24.4,
O=C(O)/C=C/C(=O)NNc1ccc([N+](=O)[O-])cc1,,20.6 µM (active)
CC(C)N(c1ccccc1)c1ncnc(NCCC(=O)O)c1[N+](=O)[O-],-14.3,
CC(C)Cn1c(SCC(=O)Nc2ccc(Cl)cc2F)nc(O)cc1=O,26.8,
CC1(c2ccc3ccccc3c2)NC(=O)NC1=O (configuration not stated),-0.204,
CCN1CN(Cc2ccccc2)CNC1=S,-9.4,
Cc1cc(OCc2ccc(C(=O)Nc3ccc(C(=O)O)cc3)o2)ccc1Cl,2.87,
COc1ccc(C/C(C)=N/NC(=O)c2ccncc2)cc1,5.91,
Cc1cccc(N=C2SC(C)CN2C(=O)CN2C(=O)NC3(CCCC3)C2=O)c1 (configuration not stated),1.26,

SMILES,"activity change, negative = growth inhibition [%]",Potency
O=C(CN1C(=O)NC(Cc2c[nH]c3ccccc23)C1=O)Nc1ccccc1C(F)(F)F (configuration not stated),-16.4,
CCOC(=O)CCCCCC(=O)Nc1ccc2c(c1)CC(=O)N([C@@H](C)CO)C[C@H](C)[C@@H](CN(C)Cc1ccccc1)O2,,18.4 µM (active)
O=S(=O)(Nc1ccc2[nH]ncc2c1)c1ccccc1Cl,-15.7,
O=C(NCCC1=CCCCC1)c1ccc(-n2cncn2)cc1,3.69,
N#CCC(=O)N/N=C/c1ccc(SCC(=O)Nc2ccccc2)o1,-23.9,
O=C(NC(=O)c1ccccc1)NC(=O)c1ccccc1,-13.4,
CCN(CC)CCNCc1ccc(OCc2ccc(Cl)nc2)c(OC)c1,-5.45,
COc1cc2c(cc1OC)CN(C(=O)c1cc(S(=O)(=O)N3CCCCC3)ccc1Cl)CC2,,20.6 µM (active)
COc1ccc(/C=C2\SC(=S)N(CCC(=O)N3CCOCC3)C2=O)cc1OC,-2.91,
COc1cc(NC(=O)c2nn(-c3ccc(C)cc3)c(=O)c3c2c2ccccc2n3C)cc(OC)c1OC,-3.89,
CCCn1c(NCc2ccccc2F)nc2ccccc21,5.1,
CC(C)c1ccc(NS(=O)(=O)c2cn(C)c(=O)n(C)c2=O)cc1,-8.08,
C=CCSc1nnc(NC(=O)c2ccc(NC(C)=O)cc2)s1,-16.9,
COC(=O)COc1ccc2oc(=O)cc(C)c2c1,,inactive
Cc1cccc(NC(=O)Cn2c(C(F)(F)F)nc3ccccc32)c1C,-26.9,
CCCS(=O)(=O)NC(=O)C1(C)CCCN(C(=O)c2ccnc(Cl)c2)C1 (configuration not stated),-7.91,
CCCc1c2oc(C(=O)O)cc(=O)c2cc2c(=O)cc(C(=O)O)n(CC)c12,16.1,
C[C@@H]1CN([C@H](C)CO)C(=O)c2cc(Br)cnc2O[C@@H]1CN(C)Cc1cncnc1,-9.96,
CC(NC(=O)c1ccccc1)C(=O)Nc1ccccc1 (configuration not stated),4.22,
O=[N+]([O-])c1ccc(S(=O)(=O)N2CCN(c3nc(-c4ccccc4)nc4ccccc34)CC2)cc1,1.79,
Cc1nc2cc(NC(=O)[C@@H]3C[C@@H](Sc4ccccn4)CN3Cc3ccccc3C)ccc2s1,6.85,
Cc1cc(C)c[n+](-c2nc3ccccc3nc2[N-]S(=O)(=O)c2cccs2)c1,5.23,
O=C(O)Cn1c(Cc2ccccc2)nc2ccccc21,32.8,

SMILES,"activity change, negative = growth inhibition [%]",Potency
Cc1ccccc1-c1nc(NC(C)C)nc2cc(-c3ccccc3)sc12,,16.4 µM (active)
C[C@H](NS(=O)(=O)c1ccc(Cl)cc1)C(=O)OCC(=O)N1CCOCC1,-9.84,
CCOc1ccccc1-c1cc(C(=O)N2CCOCC2)c2ccccc2n1,-24.5,
C=CCn1c(SCC(=O)NCC2CCCO2)nc2sc(C)c(C)c2c1=O (configuration not stated),-25.8,
O=C(O)/C=C/c1ccc(S(=O)(=O)N2CCCCCC2)cc1,9.25,
O=C(Nc1cccc(F)c1)N1CCC2(CC1)CCN(S(=O)(=O)c1ccccc1)CC2,-27.3,
CCCn1c(C(O)c2ccc(OCC)cc2)nc2ccccc21 (configuration not stated),,20.6 µM (active)
CCc1nn(CCCN2CCN(c3cccc(Cl)c3)CC2)c(=O)n1CCOc1ccccc1,,11.6 µM (active)
C/C(CC(=O)NCc1ccc(Cl)cc1)=N\NC(=O)COc1ccc(C)cc1Br,,16.4 µM (active)
CCOC(=O)c1sc2nc(C)[nH]c(=O)c2c1C,0.124,
N/C(=N\OS(=O)(=O)c1cccc([N+](=O)[O-])c1)c1ccncc1,19.5,
CCOC(=O)c1cc(-c2sc(NC(=O)c3ccccc3)nc2C)n(Cc2ccccc2)n1,,16.4 µM (active)
Cc1ccc(N=C2NC(=O)c3cccc([N+](=O)[O-])c32)cc1,-21.1,
CC(=O)Nc1cc2ccc(OC(C)=O)cc2oc1=O,-18.9,
O=C(Nc1cccnc1)c1ccc(Cl)c([N+](=O)[O-])c1,10,
CC(NC(=O)C(=O)N/N=C/c1ccc(Cl)cc1)c1ccccc1 (configuration not stated),-6.61,
COc1ccc(NC(=O)c2cccc(Cl)c2)c[n+]1[O-],-0.187,
COCc1cccc(-c2csc(C(O)c3ccc(F)cc3)n2)c1 (configuration not stated),,16.4 µM (active)
O=C(NC1CCN(C(=S)NCc2ccco2)CC1)c1ccc(F)cc1,-14.3,
CC(C)(C)c1cc(P(=O)(c2ccccc2)c2ccccc2)ccc1O,-13.8,
O=C(NCCS(=O)(=O)N1CCN(c2ccccc2)CC1)c1ccco1,0.253,
